# In paper PMC5540273 (PLoS ONE, 2017):
# Where two headings read alike, the source gives them in different places.
# How the values were obtained:
# [1] = system: FGFR1; details: concentration: 1 μM, replicates: in singlicate; n = 1
# [2] = system: FGFR2; details: concentration: 1 μM, replicates: in singlicate; n = 1
# [3] = system: FGFR3; details: concentration: 1 μM, replicates: in singlicate; n = 1
# [4] = system: FGFR4; details: concentration: 1 μM, replicates: in singlicate; n = 1
# [5] = system: FGR; details: concentration: 1 μM, replicates: in singlicate; n = 1
# [6] = system: FLT1; details: concentration: 1 μM, replicates: in singlicate; n = 1
# [7] = system: FLT3-autoinhibited; details: concentration: 1 μM, replicates: in singlicate; n = 1
# [8] = system: FLT3; details: concentration: 1 μM, replicates: in singlicate; n = 1
# [9] = system: FLT4; details: concentration: 1 μM, replicates: in singlicate; n = 1
# [10] = system: FRK; details: concentration: 1 μM, replicates: in singlicate; n = 1
# [11] = system: FYN; details: concentration: 1 μM, replicates: in singlicate; n = 1
# [12] = system: GAK; details: concentration: 1 μM, replicates: in singlicate; n = 1
# [13] = system: T1, GCN2(Kin.Dom.2,S808G); details: concentration: 1 μM, replicates: in singlicate; n = 1
# T1 construct: gene EIF2AK4
# [14] = system: GRK1; details: concentration: 1 μM, replicates: in singlicate; n = 1
# [15] = system: T2, GRK2; details: concentration: 1 μM, replicates: in singlicate; n = 1
# T2 construct: gene ADRBK1
# [16] = system: T3, GRK3; details: concentration: 1 μM, replicates: in singlicate; n = 1
# T3 construct: gene ADRBK2
# [17] = system: GRK4; details: concentration: 1 μM, replicates: in singlicate; n = 1
# [18] = system: GRK7; details: concentration: 1 μM, replicates: in singlicate; n = 1
# [19] = system: GSK3A; details: concentration: 1 μM, replicates: in singlicate; n = 1
# [20] = system: GSK3B; details: n = 1
# [21] = concentration: 1 μM, replicates: in singlicate
# 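Further: KINOMEscan kinase panel screen.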
smiles,measurement,setting,value
COc1cccc(C2=C(Nc3cccc(O)c3)C(=O)NC2=O)c1 [SB-390771],%Inh,[1],0%
same,%Inh,[2],29%
same,%Inh,[3],28%
same,%Inh,[4],19%
same,%Inh,[5],33%
same,%Inh,[6],22%
same,%Inh,[7],0%
same,%Inh,[8],3%
same,%Inh,[9],20%
same,%Inh,[10],11%
same,%Inh,[11],0%
same,%Inh,[12],0%
same,%Inh,[13],0%
same,%Inh,[14],4%
same,%Inh,[15],0%
same,%Inh,[16],31%
same,%Inh,[17],0%
same,%Inh,[18],100%
same,%Inh,[19],0%
same,%Inh,[20]; 1 µM,13%
Fc1cc(Cl)ccc1Nc1ccnc2cc(-c3ccc(CN4CCSCC4)o3)ccc12 [GW560106],%Inh,[1],47%
same,%Inh,[2],34%
same,%Inh,[3],11%
same,%Inh,[4],19%
same,%Inh,[5],90.8%
same,%Inh,[6],87%
same,%Inh,[7],0%
same,%Inh,[8],72%
same,%Inh,[9],91.6%
same,%Inh,[10],86%
same,%Inh,[11],90.5%
same,%Inh,[12],84%
same,%Inh,[13],0%
same,%Inh,[14],0%
same,%Inh,[15],0%
same,%Inh,[16],32%
same,%Inh,[17],3%
same,%Inh,[18],0%
same,%Inh,[19],22%
same,%Inh,[20]; [21],0%
Cc1ccc(O)cc1Nc1ccnc2cc(-c3ccc(CN4CCCCC4)o3)ccc12 [GW557777],%Inh,[1],25%
same,%Inh,[2],21%
same,%Inh,[3],0%
same,%Inh,[4],2%
same,%Inh,[5],100%
same,%Inh,[6],89%
same,%Inh,[7],8%
same,%Inh,[8],43%
same,%Inh,[9],68%
same,%Inh,[10],99.9%
same,%Inh,[11],99.7%
same,%Inh,[12],99.6%
same,%Inh,[13],0%
same,%Inh,[14],0%
same,%Inh,[15],0%
same,%Inh,[16],0%
same,%Inh,[17],13%
same,%Inh,[18],0%
same,%Inh,[19],0%
same,%Inh,[20]; [21],0%
Cl.O=C(Nc1ccc(Oc2ccc3[nH]c(NC(=O)c4ccco4)nc3c2)cc1)Nc1cc(C(F)(F)F)ccc1F [GW683134],%Inh,[1],40%
same,%Inh,[2],77%
same,%Inh,[3],36%
same,%Inh,[4],12%
same,%Inh,[5],24%
same,%Inh,[6],98.5%
same,%Inh,[7],25%
same,%Inh,[8],99.4%
same,%Inh,[9],99.9%
same,%Inh,[10],77%
same,%Inh,[11],42%
same,%Inh,[12],0%
same,%Inh,[13],10%
same,%Inh,[14],0%
same,%Inh,[15],0%
same,%Inh,[16],11%
same,%Inh,[17],100%
same,%Inh,[18],0%
same,%Inh,[19],0%
same,%Inh,[20]; [21],9%
CC(=O)Nc1cn2nc(Oc3cccc(NC(=O)c4cccc(C(F)(F)F)c4)c3)ccc2n1,%Inh,[1],0%
same,%Inh,[2],91.4%
same,%Inh,[3],53%
same,%Inh,[4],50%
same,%Inh,[5],93.1%
same,%Inh,[6],98.5%
same,%Inh,[7],0%
same,%Inh,[8],97.4%
same,%Inh,[9],100%
same,%Inh,[10],99.9%
same,%Inh,[11],96.7%
same,%Inh,[12],0%
same,%Inh,[13],37%
same,%Inh,[14],0%
same,%Inh,[15],0%
same,%Inh,[16],0%
same,%Inh,[17],1%
same,%Inh,[18],0%
same,%Inh,[19],20%
same,%Inh,[20]; [21],0%
Cc1ccc(Nc2ccnc(Nc3ccc(C)c(F)c3)n2)cc1O.Cl [GW582868],%Inh,[1],1%
same,%Inh,[2],0%
same,%Inh,[3],12%
same,%Inh,[4],5%
same,%Inh,[5],85%
same,%Inh,[6],46%
same,%Inh,[7],0%
same,%Inh,[8],59%
same,%Inh,[9],72%
same,%Inh,[10],92.9%
same,%Inh,[11],79%
same,%Inh,[12],53%
same,%Inh,[13],36%
same,%Inh,[14],100%
same,%Inh,[15],0%
same,%Inh,[16],70%
same,%Inh,[17],0%
same,%Inh,[18],0%
same,%Inh,[19],14%
same,%Inh,[20]; [21],7%
Cl.Cl.NCC(NC(=O)c1cc(-c2cccnc2)c(-c2ccnc3[nH]ccc23)s1)c1ccccc1 (stereo not drawn) [GSK1323434],%Inh,[1],8%
same,%Inh,[2],0%
same,%Inh,[3],39%
same,%Inh,[4],6%
same,%Inh,[5],42%
same,%Inh,[6],17%
same,%Inh,[7],0%
same,%Inh,[8],5%
same,%Inh,[9],0%
same,%Inh,[10],15%
same,%Inh,[11],6%
same,%Inh,[12],88%
same,%Inh,[13],0%
same,%Inh,[14],0%
same,%Inh,[15],8%
same,%Inh,[16],39%
same,%Inh,[17],4%
same,%Inh,[18],21%
same,%Inh,[19],34%
same,%Inh,[20]; [21],22%
CN(C)CCOc1ccc(-c2cc(-c3ccc(Cl)c(O)c3)c(-c3ccncc3)[nH]2)cc1.Cl.Cl [SB-684387],%Inh,[1],0%
same,%Inh,[2],1%
same,%Inh,[3],30%
same,%Inh,[4],15%
same,%Inh,[5],73%
same,%Inh,[6],0%
same,%Inh,[7],17%
same,%Inh,[8],0%
same,%Inh,[9],1%
same,%Inh,[10],82%
same,%Inh,[11],78%
same,%Inh,[12],42%
same,%Inh,[13],0%
same,%Inh,[14],43%
same,%Inh,[15],0%
same,%Inh,[16],21%
same,%Inh,[17],0%
same,%Inh,[18],17%
same,%Inh,[19],41%
same,%Inh,[20]; [21],10%
COc1ccc(C2=C(Nc3cccc(O)c3)C(=O)NC2=O)cc1 [SB-390766],%Inh,[1],0%
same,%Inh,[2],0%
same,%Inh,[3],0%
same,%Inh,[4],27%
same,%Inh,[5],0%
same,%Inh,[6],5%
same,%Inh,[7],0%
same,%Inh,[8],0%
same,%Inh,[9],35%
same,%Inh,[10],11%
same,%Inh,[11],34%
same,%Inh,[12],0%
same,%Inh,[13],61%
same,%Inh,[14],0%
same,%Inh,[15],0%
same,%Inh,[16],33%
same,%Inh,[17],0%
same,%Inh,[18],0%
same,%Inh,[19],41%
same,%Inh,[20]; 1 µM,35%
